# DAX1 inh-1 = NR0B1 (DAX1) inhibition. inhibition, % at 6.75 µM. actives 0.99% (n = 340,000). P51843. HEK293 Gal4-DAX1 luciferase reporter, luminescence;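 active = inhibition above the mean over all tested compounds plus 3 SD, cut at about 4.2% in these data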;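 note: 0% = DAX1-transfected cells with DMSO and 100% = empty-vector control cells with DMSO; inhibition shows as a rise in luminescence from relieved DAX1 repression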
# Target sequence (P51843 207-470 limits assumed): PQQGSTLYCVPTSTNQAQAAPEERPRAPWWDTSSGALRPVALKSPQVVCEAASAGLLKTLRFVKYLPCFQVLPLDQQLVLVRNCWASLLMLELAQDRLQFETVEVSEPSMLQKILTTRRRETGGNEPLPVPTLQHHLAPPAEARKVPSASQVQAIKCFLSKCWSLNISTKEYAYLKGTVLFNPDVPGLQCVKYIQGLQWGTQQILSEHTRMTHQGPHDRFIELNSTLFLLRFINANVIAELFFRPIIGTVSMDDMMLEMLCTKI
# ssDAF-12 act = S. stercoralis DAF-12 activation, primary screen | AID 652126 | HEK293 ssDAF-12/GRIP1 lit1-tk-luc reporter, luminescence; % of 3 µM dafachronic acid response | actives 1% (n = 370,000) | activation, % at 6.8 µM;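 active = activation above the mean over all tested compounds plus 3 SD, cut at about 0.9% in these data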;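 note: 0% = DMSO-only wells and 100% = 3 µM delta7-dafachronic acid wells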
# hcDAF-12 act = H. contortus DAF-12 activation, primary screen; HEK293 hcDAF-12 lit1-tk-luc reporter, luminescence; 0% DMSO, 100% Δ7-dafachronic acid; activation, % at 6.8 µM; actives 1.4% (n = 370,000);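 active = activation above the mean of all tested compounds plus 3 SD, cut at about 5.5% in these data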;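 note: 100% = response to 3 µM Δ7-dafachronic acid high control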
# Wee1 stabilizer = blocks degradation of human Wee1 kinase. P30291. HeLa Luc-Wee1K328M stability, luciferase luminescence; 100% = proteasome inhibitor MG132 effect. reporter increase, % at 5 µM. actives 1.2% (n = 220,000). AID 1321;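 active = activation above the mean of all tested compounds plus 3 SD, set per screening run, cut at about 8.8% in these data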;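 note: cells exposed to compound for 20 h before luminescence read; 0% = DMSO alone and 100% = MG132 at 30 µM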
# DAX1 inh-2 = inhibitors of DAX1 repression of SF-1 activated StAR promoter; actives 1.1% (n = 370,000); HEK293T StAR-luciferase reporter, SF-1/DAX-1 repression relief; AID 652010; inhibition, % at 6.8 µM;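 active = inhibition above the mean over all tested compounds plus 3 SD, cut at about 3.6% in these data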;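 note: 0% = DAX-1 cells with DMSO and 100% = cells lacking DAX-1 with DMSO; higher inhibition means more luminescence from relief of DAX-1 repression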
# hgDAF-12 ag = hgDAF-12 agonism, primary luciferase screen. HEK293 GAL4-hgDAF12 UAS-luciferase reporter, agonist luminescence; normalized to butyrate control. activation, % at 6.8 µM. actives 1.8% (n = 370,000);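 active = activation above a cutoff set at the mean of all screened compounds plus 3 SD, cut at about 10% in these data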;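 note: 0% = DMSO wells and 100% = sodium butyrate wells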
# DAX1 conf = NR0B1 (human) inhibition, confirmation | shares compounds with DAX1 inh-2 | HEK293T StAR-promoter luciferase reporter, SF-1/DAX-1 repression | inhibition, % at 6.8 µM | actives 87% (n = 2,400) | AID 652134;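 active = inhibition above the average of every tested compound plus 3 SD, cut at about 3.8% in these data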;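 note: 0% = DAX-1 cells with DMSO and 100% = no DAX-1 control cells with DMSO; active compounds raise luminescence by relieving repression of the StAR reporter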
# SF1 AF2mut Luc = nonselective inhibitor or artifact in SF-1 mutant DAX1 counter-screen | shares compounds with DAX1 inh-2 | HEK293 StAR-luciferase, SF-1 AF2 mutant, luminescence | inhibition, % at 6.8 µM | actives 78% (n = 2,400);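 active = inhibition above the mean of all tested compounds plus 3 SD, cut at about 3% in these data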;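 note: 0% = DAX-1 transfected cells with DMSO and 100% = cells without DAX-1 with DMSO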
# LXRb hcDAF ctr = activates human LXR-beta, counter-screen for hcDAF-12 agonists. shares compounds with hcDAF-12 act. HEK293 Gal4-LXR tk-luc reporter, luminescence, 24 h; normalized: DMSO 0%, positive control 100%. AID 743027. 3,400 tested, under 10 active. activation, % at 6.8 µM;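 active = mean percent activation of the reporter above a cutoff set as the average over tested compounds plus their standard deviation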
# Target sequence (P55055 whole entry, looked up, the tested form may be a part): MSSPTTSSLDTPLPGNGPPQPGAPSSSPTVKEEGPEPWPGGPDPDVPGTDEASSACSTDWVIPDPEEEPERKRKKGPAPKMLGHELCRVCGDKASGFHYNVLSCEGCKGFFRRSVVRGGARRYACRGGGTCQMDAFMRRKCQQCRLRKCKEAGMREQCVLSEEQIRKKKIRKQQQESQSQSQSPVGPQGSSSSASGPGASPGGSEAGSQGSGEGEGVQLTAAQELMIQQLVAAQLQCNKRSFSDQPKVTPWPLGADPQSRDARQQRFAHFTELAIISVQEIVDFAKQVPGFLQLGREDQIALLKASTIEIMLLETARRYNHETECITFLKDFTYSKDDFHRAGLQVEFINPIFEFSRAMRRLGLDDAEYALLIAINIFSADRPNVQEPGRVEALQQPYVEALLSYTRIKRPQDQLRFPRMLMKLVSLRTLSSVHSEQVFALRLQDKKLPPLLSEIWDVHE
# hcDAF12 conf = confirmation of H. contortus DAF-12 agonists. actives 61% (n = 3,400). shares compounds with hcDAF-12 act. activation, % at 6.8 µM. HEK293 hcDAF-12 lit1-tk-luc reporter, luminescence; % of Δ7-dafachronic acid response;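 active = mean activation across triplicate tests above the threshold derived from the earlier primary screen, cut at about 5.5% in these data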;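 note: 0% = DMSO only wells and 100% = 3 µM Δ7-dafachronic acid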
# hgDAF12 ag = confirmation of H. glycines DAF-12 agonists. AID 743050. actives 80% (n = 3,300). shares compounds with hgDAF-12 ag. activation, % at 6.8 µM. HEK293 GAL4-hgDAF12 luciferase reporter, agonist mode; percent of butyrate response;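 active = mean activation over triplicate wells above the hit cutoff derived from the earlier primary screen, cut at about 11% in these data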;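 note: 0% = DMSO low control and 100% = 2 mM sodium butyrate high control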
# LXR ag 2 = LXR-beta agonism as DAF-12 counter-screen; shares compounds with hgDAF-12 ag; HEK293 Gal4-LXR luciferase reporter, 24 h; activation, % at 6.8 µM; 3,300 tested, under 10 active; AID 743051;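 active = mean activation of the triplicate above a set limit carried over from the primary screen, none filed active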
# Numbers without * were called inactive; · = no result given; ! = not active in a repeat. In the library only some 4.6% were active in any assay of this set; here they are far more common.
SMILES,DAX1 inh-1,ssDAF-12 act,hcDAF-12 act,Wee1 stabilizer,DAX1 inh-2,hgDAF-12 ag,LXRb hcDAF ctr,hcDAF12 conf,others
COC(=O)C1=CO[C@@H](C)[C@@H]2CN3CC[C@@]4(C(=O)Nc5ccccc54)[C@@H]3C[C@H]12,0.7,-1.2,-0.5,-2.3,-0.6,-0.7,·,·,
CCN(CC)C(=O)c1ccc(NC(=O)Nc2ccccc2F)cc1,-5.1,-0.4,5.3,-3.2,6.5*,11.1*,·,·,DAX1 conf=8.9*;SF1 AF2mut Luc=4.2*
Cc1c(C(c2ccc(O)cc2)c2c(O)c3ccccc3oc2=O)c(=O)n(-c2ccccc2)n1C (stereo unspecified),-0.8,-0.8,-1.0,4.3,-0.2,-1.2,·,·,
O=C1c2ccccc2-c2cccc3cccc1c23,0.2,-0.4,3.4,·,2.6,7.6,·,·,
CCOP(=O)(OCC)C1(O)C(=O)Nc2ccccc21 (stereo unspecified),0.8,0.1,7.1*,3.3,0.3,0.1,-0.2,3.1,
Cc1nn(Cc2ccccc2Cl)c(Cl)c1C(=O)OCC(=O)NC(=O)NC1CCCCC1,-0.2,-1.0,-0.9,-0.8,-0.4,0.8,·,·,
CNC(=O)Oc1ccc(-c2cn3cc(Cl)ccc3n2)cc1,-1.3,1.6*,6.4*,3.9,6.1*,13.5*,·,·,DAX1 conf=9.8*;SF1 AF2mut Luc=3.5*;hgDAF12 ag=20.9*;LXR ag 2=1.1
O=C(c1cc2cc(Br)ccc2[nH]1)N1CCC2(CC1)OCCO2,0.3,-0.1,7.6*,·,0.3,3.2,0.0,5.2,
N=C1c2ccccc2CN1CC(=O)c1ccccc1,1.5,2.6*,22.9*,5.4,7.0*,20.1*,0.9,7.3*,DAX1 conf=11.3*;SF1 AF2mut Luc=7.2*;hgDAF12 ag=23.6*;LXR ag 2=0.9
c1ccc2c(CN3CCOCC3)c[nH]c2c1,0.7,-0.9,7.0*,·,0.0,-0.8,-0.3,4.8,
N=C1c2ccccc2CN1NC(=O)c1ccccc1,-0.3,-0.4,-0.6,1.3,0.2,4.7,·,·,
O=c1[nH]c(=O)n(CC2CCCO2)c(O)c1/C=C1\C=Nc2ccccc21 (stereo unspecified),5.4*!,-0.7,6.1*,0.2,0.0,4.8,0.0,4.2,
Cc1nn(Cc2ccccc2)c(Cl)c1C(=O)OCC(=O)Nc1cccc2ccccc12,1.1,-0.9,-1.0,8.5,0.1,1.5,·,·,
COc1cc(CNCCc2c[nH]c3ccccc23)cc(OC)c1,0.9,-1.1,8.5*,·,0.1,0.1,-0.2,1.2,
CCc1c(C)nc(N)nc1N1N=C1SCC(N)=O,-0.4,-0.8,-1.3,0.4,-0.2,-3.6,·,·,
Nc1ccccc1C(=O)OCCOc1ccccc1,0.7,0.3,9.3*,-1.7,4.3*,11.3*,1.7,7.5*,
OCCCCO,0.7,-1.5,-0.4,·,0.4,-1.0,·,·,
CCN(CC)C(=O)c1ccc(NC(=O)CCCSc2ccccc2)cc1,0.1,-1.8,0.1,-2.8,-0.2,0.0,·,·,
CC(C)COc1ccc(C2(C#N)CC[N+](C)(C)CC2)cc1,-0.1,-1.1,-1.4,2.4,-0.5,-2.2,·,·,
O=C(c1cc(Br)ccc1Cl)N1CCC2(CC1)OCCO2,2.2,-0.9,0.1,1.1,0.4,-0.2,·,·,
CCCCn1c(=O)c(C(=O)Nc2ccccc2F)c(O)c2ccccc21,0.2,0.2,7.0*,·,-0.1,0.3,0.0,6.1*,
CN(C)C1(CNC(=O)Cc2ccccc2F)CCCCC1,0.1,-1.1,0.5,·,0.1,-1.9,·,·,
O=c1[nH]c(=O)n(Cc2ccccc2)c(O)c1/C=C1\C=Nc2ccccc21,0.3,-0.7,4.3,-0.4,-0.3,-0.1,·,·,
COc1ccc(OC(=O)N(C)C[C@H]2OCc3cnnn3CCCC(=O)N([C@H](C)CO)C[C@@H]2C)cc1,0.4,0.0,-0.3,·,0.0,-2.6,·,·,
O=C1c2ccccc2-c2cc3ccccc3cc21,1.8,0.6,6.6*,·,0.5,5.5,0.3,7.1*,
SMILES,DAX1 inh-1,ssDAF-12 act,hcDAF-12 act,Wee1 stabilizer,DAX1 inh-2,hgDAF-12 ag,LXRb hcDAF ctr,hcDAF12 conf,others
CC(=O)n1cc(C=C2C(=O)NC(=O)NC2=O)c2ccccc21,1.1,0.5,9.8*,·,1.5,-1.7,0.0,4.8,
Cc1ccc(-n2c(O)c(C=Nc3ccccc3N)c(=O)[nH]c2=O)cc1C,0.7,0.7,7.8*,-1.6,4.4*,9.8,-0.1,2.8,
CCC(N)Cc1c[nH]c2ccccc12 (stereo unspecified),0.0,0.3,7.2*,-2.4,-0.2,-0.5,-0.2,5.2,
O=C(CN1CCCCC1)c1cccc(Br)c1,0.6,-0.9,-0.7,-2.3,-0.2,-1.5,·,·,
CCCCn1c(=O)c(C(=O)Nc2ccsc2C(=O)OC)c(O)c2ccccc21,-0.4,0.3,7.2*,-2.6,0.6,2.7,-0.1,5.3,
CNCCc1c[nH]c2ccccc12,·,·,·,1.7,·,·,·,·,
C=CCNC(=S)N1Cc2ccccc2-n2nncc2C1,3.1,-0.5,1.0,·,0.2,8.4,·,·,
CC1=CC(=O)NP(=O)(Oc2ccc3ccccc3c2)N1 (stereo unspecified),-0.3,-1.3,-1.1,-1.9,0.6,-0.4,·,·,
O=C(N/N=C/c1c(O)n(C2CCCCC2)c(=S)[nH]c1=O)c1ccccc1,0.0,-1.1,2.0,·,4.8*,6.4,·,·,DAX1 conf=2.7;SF1 AF2mut Luc=2.3
CC(=Nc1ccccc1N)c1c(O)n(C)c(=O)[nH]c1=O,3.2,1.8*,7.7*,·,1.8,10.0,-0.3,0.9,
Cc1ccc2c(c1)NP(=S)(Oc1ccccc1)N2 (stereo unspecified),4.5*,1.0*,7.5*,·,8.0*,11.6*,0.1,2.9,DAX1 conf=6.5*;SF1 AF2mut Luc=2.9*
CS(=O)(=O)c1ccc(C2=C(CNC(=O)c3nccs3)[C@H]3CC[C@@H](C2)N3Cc2ccco2)cc1,1.1,-1.2,-1.0,·,0.2,1.0,·,·,
O=C(N/N=C/c1c(O)n(C2CCCCC2)c(=S)[nH]c1=O)c1ccccc1O,0.8,-1.4,-1.1,·,0.2,-0.2,·,·,

# Screening data (PubChem BioAssay)
